PI5P4Ka inh – PI5P4K alpha (human) kinase inhibition | P48426 | PI5P4Kalpha enzyme, ADP-Glo luminescence, 60 min; hits give low values | max response, % | 330,000 compounds, 1.2% hits | AID 652105; active means max response of -50% or lower; inconclusive means between -30% and -50%; inactive means -30% or higher; further: value at the top dose of about 77 µM; on the % scale 0 is the no-effect control and ±100 the full control effect
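Human PI5P4Kalpha with substrate in 0.038 M HEPES pH 7.4, 0.28 mM EGTA, 0.1% CHAPS, 5% DMSO; reaction started with 5 microM ATP (final), 60 min at room temperature. ADP formed read by ADP-Glo luminescence.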
Rango release inh – inhibitors of RanGTP-induced Rango-importin beta complex dissociation | 340,000 compounds, 0.071% hits | Biochemical FRET Rango-importin beta, RanGTP-induced dissociation | O95149+P62826 | Potency, µM (series often up to 46.1 µM), inactives show at the highest dose activity change, negative = inhibition | AID 540253; calls by dose curve; further: potency means the concentration at half of the fitted maximal effect; % of control where 0% means no effect; nearly all actives have a fitted effect of over 45% in size
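Rango FRET biosensor (snurportin-1 IBB flanked by N-terminal EYFP and C-terminal CFP10) at 0.1 uM, with 0.25 uM importin beta in PBS, 1mM DTT, 0.02% Tween-20, 0.1% BSA. 0.6 uM Ran, 2mM GTP and 0.2 uM RCC1 were then added for 45 min at room temperature. Inhibition read as loss of FRET rise.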
Rango-impB inh – Rango-importin beta binding inhibition | 340,000 compounds, 0.031% hits | Rango CFP/YFP FRET sensor + importin beta, 45 min | AID 540263 | Q14974 | Potency, µM (top dose mostly 92.2 µM), for the others: at the top dose inhibition of complex formation; calls by dose curve;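 further: potency means the concentration at half of the fitted maximal effect; 0% = DMSO wells and 100% = buffer wells lacking importin beta; nearly all actives have a fitted effect of over 15% in size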
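Inhibition scored from the CFP 486 nm/YFP 530 nm FRET ratio 45 min after adding 0.125 microM importin beta to 50 nM Rango biosensor preincubated 5 min with compound (room temperature, PBS with DTT, Tween-20, BSA). No-importin wells as positive control.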
KAT2A inh – GCN5L2 (KAT2A) acetyltransferase inhibition; AID 504327; GCN5L2 HAT assay, ThioGlo1 CoA-SH fluorescence; 390,000 compounds, 0.21% hits; Q92830; Potency, µM (series often up to 58.9 µM), without a hit: top-dose activity change, negative = inhibition, usual class: inhibitors; further: potency means the concentration at half of the fitted maximal effect; on the % scale 0 is the no-effect control and ±100 the full control effect
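Compounds, pin-transferred from DMSO stocks, meet 20nM GCN5L2 for 15 min before the reaction begins with H3(1-25) peptide (75uM) and acetyl-CoA (70uM). Thiol-reactive ThioGlo1 reports CoA release over 20 min at room temperature.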
PLK1 PBD inh – inhibitors of human PLK1 polo-box domain binding; Plk1 PBD binding of FITC phosphopeptide, fluorescence polarization; Potency, µM, for the others: max response, negative = inhibition, hits mostly inhibitors; 360,000 compounds, 2.8% hits; further: potency means the concentration at half of the fitted maximal effect; series mostly up to about 57 µM; on the % scale 0 is the no-effect control and ±100 the full control effect; nearly all actives have a fitted effect of over 65% in size
VDR inhibitor – vitamin D3 receptor (human) inhibition. P11473. VDR-SRC2-3 peptide fluorescence polarization, 2 h. Potency, µM, inactives show max response, negative = inhibition, actives largely listed as inhibitors. 400,000 compounds, 0.93% hits. AID 504847; further: potency means the concentration at half of the fitted maximal effect; on the % scale 0 is the no-effect control and ±100 the full control effect
Target sequence (P11473 whole entry, looked up): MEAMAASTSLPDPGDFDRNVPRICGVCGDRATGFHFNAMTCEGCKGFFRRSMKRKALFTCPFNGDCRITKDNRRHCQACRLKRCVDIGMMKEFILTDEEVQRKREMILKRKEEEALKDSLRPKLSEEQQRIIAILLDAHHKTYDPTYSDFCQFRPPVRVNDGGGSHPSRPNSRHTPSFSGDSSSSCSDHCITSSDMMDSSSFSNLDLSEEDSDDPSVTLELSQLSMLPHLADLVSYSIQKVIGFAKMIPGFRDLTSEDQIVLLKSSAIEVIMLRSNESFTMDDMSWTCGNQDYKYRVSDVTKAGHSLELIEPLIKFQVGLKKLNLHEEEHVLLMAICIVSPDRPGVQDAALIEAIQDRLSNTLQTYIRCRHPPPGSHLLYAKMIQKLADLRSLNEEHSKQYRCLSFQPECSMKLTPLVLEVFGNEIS
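After 23 nl compound addition and a short centrifugation, plates sat for 2 hours at ambient temperature; polarization of fluorescence then indicated loss of VDR binding to peptide SRC2-3.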
* hit, by the source's call; ? = inconclusive; . = no result shown; [ ] = dose if it differs, or a comment. This is a sample that favours compounds with a hit; in the whole collection about 3.6% have one here. Unless noted, the call rests on the fitted dose curve; in most records, active means well fitted curve in the direction sought with a large enough effect; inconclusive means small, poorly fitted or top-dose-only effect, or another doubt; inactive means no such curve, though single readings can be large; an effect the other way counts as inactive or inconclusive.

SMILES	PI5P4Ka inh	Rango release inh	Rango-impB inh	KAT2A inh	PLK1 PBD inh	VDR inhibitor
Cc1ccc(C(=O)NCC(c2ccco2)S(=O)(=O)c2ccccc2)cc1C (stereo not drawn)	.	.	.	-1.6%	.	25.0%
COc1cccc(/C=C/c2ccccn2)c1O	3.0	13.0%	-0.8%	-3.7%	26.7µM*	-27.3%
O=C(Nc1nc(-c2ccccn2)cs1)c1ccccc1-n1cnnn1	?	-6.8%	-3.4%	-11.6%	3.77µM*	?
COc1ccc(N2CCN(C(=O)Cc3c(C(=O)O)c(C)cn3C)CC2)cc1	.	.	.	-3.6%	.	-8.0%
O=c1c(O)c(-c2ccccc2)oc2cccc(O)c12	.	.	.	3.4%	.	14.6%
CCOC(=O)c1cnc(SCCc2ccccc2)nc1N	.	1.3%	-2.8%	1.2%	-8.1%	-3.8%
Cc1nc2ncnn2c(C)c1CCC(=O)NCCc1ccccc1	-2.0	-18.0%	-0.6%	-0.3%	23.8µM*	-11.6%
O=C(Nc1ccc(NC(=O)C2CC2)cn1)c1ccccc1Cl	-15.4	14.9%	-1.2%	-19.3%	23.8µM*	15.5%
Cn1c(-c2ccc(S(=O)(=O)N3CCCC3)cc2)csc1=Nc1ccc(Cl)c(Cl)c1	.	.	.	-15.0%	.	-0.1%
CCOC(=O)c1c(NC(=O)c2cccc([N+](=O)[O-])c2C(=O)O)sc2c1CCCC2	?	-25.6%	0.6%	-3.5%	?	-21.7%
Cc1ccccc1-n1c(C)n[nH]c1=S	.	3.2%	0.2%	-5.2%	-27.3%	-15.2%
COCCNc1ccc2cc(S(=O)(=O)N3CCCCC3)ccc2n1	.	.	.	-9.7%	.	3.7%
CC(C)c1ccccc1NC(=O)CCc1nc2ccccc2s1	?	1.8%	-4.0%	-2.9%	?	-30.6%
c1ccc(Nc2ncnc3ccc(-c4ccoc4)cc23)cc1	.	.	.	?	.	31.6µM*
COc1ccc2cc(C(=O)NCc3ccccc3)c(=Nc3ccc(C(=O)O)cc3)oc2c1	0.2	-12.0%	-3.0%	-8.5%	-8.4%	-7.4%
CC(=O)Nc1ccc(SCC(=O)Nc2ccc3c(c2)OCCO3)cc1	0.9	9.3%	-3.3%	-2.4%	11.9µM*	?
O=C(CN1C(=O)/C(=C/c2ccco2)SC1=S)NC1CCS(=O)(=O)C1 (stereo not drawn)	-27.2	1.0%	0.3%	-14.2%	29.9µM*	-12.1%
CCCCN(C(=O)COC(=O)c1nc2nccc(C)n2n1)C1CCS(=O)(=O)C1 (stereo not drawn)	-3.8	2.4%	-2.4%	1.7%	1.1%	8.8%
COC(=O)c1scc(S(C)(=O)=O)c1-n1cccc1	-11.4	-6.3%	4.4%	0.6%	29.9µM*	-12.6%
CC1=[N+](C)c2ccc3ccccc3c2C1(C)C	-5.5	-25.0%	-6.1%	1.4%	-29.0%	44.7µM*
Cc1ccc(S(=O)(=O)c2cn(C)c3cc(N4CCCCCC4)c(F)cc3c2=O)cc1	.	.	.	-2.9%	.	7.5%
COc1ccc2[nH]c3c(c2c1)CCN1C(=O)C(CC(=O)NCCc2ccccn2)C[C@H](C(=O)N2CCOCC2)[C@@]31CCC1CCCC1 (stereo partly drawn)	-27.2	6.7%	5.5%	-0.5%	29.9µM*	?
Nc1ccc(N2CCCCC2)c(S(=O)(=O)Nc2ccc(Cl)cc2)c1	-1.2	24.7%	0.2%	-2.2%	-12.0%	-19.7%
COc1ccc(-c2noc(CSc3ccccc3)n2)cc1OC	6.5	-6.0%	-1.0%	-16.4%	-8.3%	-0.9%
O=C(N/N=C\c1ccc(-c2ccccc2[N+](=O)[O-])o1)C1COc2cc3ccccc3cc2O1 (stereo not drawn)	-18.5	1.0%	-0.5%	22.4µM*	-23.7%	?
O=C(COc1ccc(/C=N/NC(=O)c2ccncc2)cc1)Nc1cccc([N+](=O)[O-])c1	4.3	-3.6%	0.0%	-2.8%	0.0%	18.2%
Cc1c(C(=O)Oc2cc(N)n(S(C)(=O)=O)n2)cccc1[N+](=O)[O-]	-17.8	-2.3%	1.5%	?	11.9µM*	79.4µM*
CCCCCOC(=O)c1[nH]c2c(c1C)C(=O)C(C(=O)OC)C(C)C2 (stereo not drawn)	?	-11.7%	3.9%	-1.5%[0.501 µM]	2.99µM*	?
O=C(COc1ccc(Br)cc1)Nc1ccc(C(=O)OC2CCCCC2)cc1	.	.	.	1.5%	.	-2.2%

Compound activity deposited in PubChem BioAssay by National Center for Advancing Translational Sciences (NCATS).
